# This is a sample that favours compounds with a hit; in the whole collection about 13% have one here.
# CHX counter – Cycloheximide Counterscreen for Small Molecule Inhibitors of Shiga Toxin; cell reporter, cycloheximide protein synthesis inhibition counterscreen; max response, %; 300,000 tested, 12% active; in the data active = max response mostly above about 13%, no sharp cut-off; inactive = mostly below about 14%; also: read at 38.3 µM for the half of the compounds with a filed dose; 0% is about no effect
# LASV entry inh – qHTS for Inhibitors of binding or entry into cells for Lassa Virus. Lassa virus pseudotype entry inhibition, cell reporter. Potency, µM (highest dose often 37.9 µM), for inactives: top-dose activity change, negative = inhibition, hits mostly inhibitors. 300,000 tested, 1.2% active; calls by dose curve; tested in HEK293 cells; also: potency is read from the fitted curve at half-maximal effect; % is scaled to controls: 0 for no effect and ±100 for the full control effect; nearly all actives have a fitted effect of over 50% in size
# HCV inhibitor – qHTS Assay for Inhibitors of Hepatitis C Virus (HCV). Huh7.5.1 HCVcc-Cre infection, luciferase reporter, 44 h. Potency, µM (top dose mostly 41.8 µM), inactives show at the highest dose activity change, negative = inhibition, hits mostly inhibitors. 340,000 tested, 3.4% active; active = well fitted inhibition curve with a large enough effect; inconclusive = small, poorly fitted or top-dose-only effect, or another doubt; inactive = no such curve, though single readings can be large or run the other way; also: potency is read from the fitted curve at half-maximal effect; % is scaled to controls: 0 for no effect and ±100 for the full control effect
#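 Reporter virus HCVcc-Cre (~0.5 moi) infects cells exposed to compound; seeding density 1,000 cells/well with 4 h settling beforehand. Luminescence, 15 sec read, taken 44 h post-infection following a 15 min RT substrate incubation.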
# MARV entry inh – qHTS for inhibitors of binding or entry into cells for Marburg Virus; Potency, µM (series often up to 37.8 µM), for the others: at the highest dose activity change, negative = inhibition, hits mostly inhibitors; AID 540276, 2011; 300,000 tested, 1.8% active; Marburg virus pseudotyped entry inhibition, cell reporter; calls by dose curve; tested in HEK293 cells; also: potency is read from the fitted curve at half-maximal effect; % is scaled to controls: 0 for no effect and ±100 for the full control effect
# Shiga inhibitor – A qHTS for Small Molecule Inhibitors of Shiga Toxin; AID 2315, 2010; Vero cells, Shiga toxin protein synthesis inhibition reporter; 290,000 tested, 9.2% active; inhibition, % at 38.7 µM; in the data active = inhibition mostly above about 28%, no sharp cut-off; inactive = mostly below about 43%; also: 0% is about no effect
# FMDV antiviral – High Throughput Screening for Foot and Mouth Disease Virus Antivirals | FMDV antiviral cell-based qHTS | Potency, µM (titrated, usually from 57.9 µM), for the others: top-dose activity change, negative = inhibition, most hits filed as inhibitors | 410,000 tested, 1.2% active; calls by dose curve; tested in HEK293T cells; also: read-out not given here; potency is read from the fitted curve at half-maximal effect; % is scaled to controls: 0 for no effect and ±100 for the full control effect; nearly all actives have a fitted effect of over 45% in size
# * hit, by the source's call; ? = inconclusive; / = no result shown; [ ] = another dose, or the depositor's remark.
SMILES,CHX counter,LASV entry inh,HCV inhibitor,MARV entry inh,Shiga inhibitor,FMDV antiviral
O=C(Nc1ccc(C(=O)NCc2ccccc2)cc1)C1=CSCCO1,28*,/,-4%,/,38*,68%
CCC1CN(C(=O)Nc2cccc3c2CCCC3)c2cc(Cl)ccc2O1 (stereo unspecified),/,-6%[46.1 µM],/,/,/,-23%
O=C(NNC(=S)NCc1ccccc1)c1ccc2c(c1)OCO2,7,15%,16%,6%,14,-2%
CCN(CC)CC(=O)N1c2ccccc2Oc2c(c(=O)n(C)c(=O)n2C)C1c1cccc([N+](=O)[O-])c1 (stereo unspecified),-4,1%[46.1 µM],-7%,-12%[46.1 µM],-4,8%
Cc1ccccc1Nc1nc(-c2sc(NC(=O)c3ccc([N+](=O)[O-])cc3)nc2C)cs1,16*,/,/,-10%,39,/
COc1ccc(NC(=O)CSc2nnc(NC(=O)c3ccco3)s2)cc1OC,0,13%,/,-2%,-2,20%
CCCCN(Cc1ccccc1)S(=O)(=O)c1ccc2[nH]c(=O)oc2c1,5,11%,13%,-1%,35,-1%
CC(C)(C)NC(=O)NC(=O)COc1ccc(Br)cc1Br,90*,5.8µM*,-22%,?,136*,?
O=C(O)/C=C/C(=O)Nc1ccc(C(=O)c2ccccc2)cc1,-1,/,6%,/,-12,-13%
NC(=O)COc1ccc2oc(-c3ccccc3)cc(=O)c2c1,27*,-13%,9%,-13%,69*,40%
Cc1ccc(Cc2cc(-c3ccc(C)cc3)n[nH]c2=O)cc1,40*,?,?,?,52*,10%
O=C(N/N=C/c1ccc(O)cc1)c1cc(-c2ccccc2)nc2ccccc12,34*,/,-14%,/,65*,17%
CCN(CC(=O)Nc1ccc2c(c1)OCCO2)C(=O)c1cccc(OCC(C)C)c1,16*,-20%,-15%,29%,32,1%
O=C(COc1ccc(Br)cc1Br)NC(=O)NC1CCCC1,59*,-9%,10%,?,142*,29%
COc1ccc(-c2ccc(SCC(=O)c3cccs3)nn2)cc1,34*,?,-22%,?,61*,-2%
Cc1cc(NC(=O)CSc2nc3c(cc2C#N)CCCC3)no1,38*,?,-15%,?,49*,78%
Cc1cccc(C(=O)Nc2cccc(-c3cnc4ccccc4n3)c2)c1,12,?,?,-24%,59,52%
CCS(=O)(=O)Nc1ccc(-c2cn3ccsc3n2)cc1,/,23%[46.1 µM],/,/,/,31%
Cc1ccsc1C(=O)OCC(=O)N1CCOCC1,35*,?,14%,?,73*,70%
O=C(COC(=O)C1COc2ccccc2O1)NC1CCS(=O)(=O)C1 (stereo unspecified),-4,-1%,-7%,-4%[46.1 µM],-10,-16%
CC(=O)N1CCN(CC(=O)Nc2ccccc2C(=O)NCc2ccc(C)cc2)CC1,-2,?,10%,?,3,-12%
c1ccc(N=P(N2CCOCC2)(N2CCOCC2)N2CCOCC2)cc1,-2,7%,23%,9%,-7,-23%
CCc1c(C(=O)Nc2ccccc2C(N)=O)csc1C,31*,/,-7%,/,38,20%
Cc1cccc(-n2cnc(C(=O)N/N=C\c3ccc(Br)cc3)c2)n1,-1,21%,25%,?,-11,-24%
O=C(C1CCN(c2ccc(N3CCOCC3)nn2)CC1)N1CCN(c2ccc(F)cc2)CC1,9,0%,?,-5%,71*,?

# Bioassay records: PubChem, National Center for Advancing Translational Sciences (NCATS)
